For 40 sequences, PBM binding z-score results are on record in the supplement of paper PMC6555819.

For this test, the system named is VDR:RXRa (NR concentration 270 nM, RXRa partner concentration 90 nM). Briefly: PBM binding z-score (relative to random genomic background probes); higher = stronger binding; sequences stand for … in GC…GCGATTGACAGCGTAGAATGAAGG
The procedure: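 Protein-binding microarray (Agilent 4x180K custom design, double-stranded 60-nt probes: 5' GC cap, 34-nt variable region, 24-nt constant primer region; full probe sequence given). Purified or IVT nuclear receptor:RXRα heterodimers (3:1 NR:RXRα, mostly 270:90 nM) or homodimers were incubated for 1 h in PBS with 2% milk and no ligand, then detected with Alexa488 antibodies. Fluorescence from o1-orientation probes (~5 replicates averaged) was converted to z-scores against 500 random hg19 background probes. Variable regions are seed direct-repeat (DR0–DR5) sites, all their single-nucleotide variants and half-site ablations.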
Turning to TTACCAAGGTGAACTGAGGTCGTTGATCCAACTC, the PBM binding z-score was 5.77.

For the sequence ACTAGCAGGTCAAGGGTCACTCAAGATTAGTCCG, the PBM binding z-score was found to be 5.4.

The sequence TGAATGAAGTTAAAGATCAGGGAACGTGGCGTCG showed a PBM binding z-score of -0.41.

As to TCGAGAAGGTTACGGGGGCATTCAGGGATGAAGA, the PBM binding z-score is 4.82.

In the case of CCTTACGGGTCGCTGACAGGTTATAGCATTTGGA, the PBM binding z-score was 0.961.

As to TATACTGGGTCAAAGGCCAGAGTACGAATGTCGA, the PBM binding z-score was determined as 2.38.

On to CCTACTGGGCCATTCAGAGGTCACTGATCATATG, for which the PBM binding z-score amounted to 3.58.

Consider TTACCAAGGTGAAGGTCGTGGATCCCTCTGTAGA, for which the PBM binding z-score was 1.28.

For the sequence CGTCCAAGGTCATAGGAGGTCACTGAAGACAGAT, the PBM binding z-score is 7.05.

As to ACTAGTTGGTCAGCTGAGGTCACACACAATTCGG, the PBM binding z-score came to 4.67.

The sequence CTATGTAGGTTAAGGGGGTCACTCAGTTTGAAAG registered a PBM binding z-score of 7.21.

In turn, CCGAGTAGGTTTCGAGGGGGCATTCAGTGCGAAT showed a PBM binding z-score of 3.65.

In turn, CGAACTCGGTCAAAGGACAGTGAAAGGCGACGTA registered a PBM binding z-score of 0.208.

Consider TCGAGTAGGTTACGGGGGCATCCAGGGATGAAGA, for which the PBM binding z-score stood at 3.51.

Sequence TAGCCAAGGTCATTCAGGGGCCAGTATAGAAAGC gave a PBM binding z-score of 5.28.

CCTGCTAGGTCAAGGGTCAGCTAAAGCAGCTCGC displayed a PBM binding z-score of 4.17.

In turn, CGAACTAGGTCACCAGGACAATGAAGAGGTTGGA showed a PBM binding z-score of 2.21.

ATATGTAGGTTAGGGTAATTCAGAAAGTAGGGAA came in with a PBM binding z-score of 1.09.

ATTTGTAGGTTAGGGTCATTCAGAAAGTAGGGAA came in with a PBM binding z-score of 4.81.

Turning to GCTTACGGGTCAAAGGTTACAGCATGAATAGAAT, the PBM binding z-score stood at 5.69.

AGTCAAAGTTCATCTGGGTAACGTAAGATATGCT had a PBM binding z-score of 4.96.

Turning to AATACAGGGTCGCTAGGCCAGAGTAGGTACGAAT, the PBM binding z-score is 0.828.

ATATGCAGGTTATCGGGTCATTCAGTTTGCGCAT: the PBM binding z-score was found to be 5.27.

The sequence TCGAGTAGGTTACGGGGGCAATCAGGGATGAAGA had a PBM binding z-score of 3.22.

With CCTACTGGGCCAAAGGTCATTGACTCCAATGCTC, the PBM binding z-score was 4.58.

As to CGTCCAAGGTCAAAGGTCAGTAAAGAGATGACGG, the PBM binding z-score was determined as 6.53.

CCTCCAAGGTCATAGGAGGTCAGTGAAGACAGAT had a PBM binding z-score of 6.6.

CCGAGTAGCTTACGAGGGGGCATTCAGTGCGAAT displayed a PBM binding z-score of 3.41.

In turn, CCTTACGGGTCAGTGACAGGTTATAGCATTTGGA displayed a PBM binding z-score of 2.49.

CTCGAAAGGTCGTGGTCAGGTGAGTATACCAAAC gave a PBM binding z-score of 3.61.

Regarding CGAACTAGGTCAACGACAGTGAATCTCCGCACGC, the PBM binding z-score was found to be 1.27.

In turn, GCATATAGGTAATTCAAGGTGAAAGTCCGATTGT showed a PBM binding z-score of 0.627.

The sequence CGAACTAGTTCAAAGGACAGTGAAAGGCGACGTA returned a PBM binding z-score of 0.0501.

Turning to CCTACTGGGCCAAAAAGGTAATTGATGCCGATAA, the PBM binding z-score was -0.157.

In turn, CCTACTGGGCCAAAGGTCCTTGATTCCAATGCTC showed a PBM binding z-score of -0.303.

In turn, CGAACTAGATCACCAGGACAGTGAAGAGGTTGGA displayed a PBM binding z-score of -0.366.

As to CGAACTAGGTCAAACGACAGTGAAAGGCGACGTA, the PBM binding z-score was 1.43.

Consider ATATGTAGGTTAGGGTCATTTAGAAAGTAGGGAA, for which the PBM binding z-score turned out to be 4.26.

The sequence AGTCAAAGTTCAGGACGAGGTACCGTAAAGCACG had a PBM binding z-score of 2.08.

Regarding CGTACTAGGTCAAAGGACAGTGAAAGGCGACGTA, the PBM binding z-score was found to be 1.33.
